# High-throughput results deposited in PubChem by National Center for Advancing Translational Sciences (NCATS).
# Shiga toxin inh: A qHTS for Small Molecule Inhibitors of Shiga Toxin; Vero cells, Shiga toxin protein synthesis inhibition reporter; 290,000 tested, 9.2% active; inhibition, % at 38.7 µM; in the data active = inhibition mostly above about 28%, no sharp cut-off; inactive = mostly below about 43%; note: 0% is about no effect
# Pf growth 48h: Primary qHTS for delayed death inhibitors of the malarial parasite plastid, 48 hour incubation; 310,000 tested, 5.9% active; Potency, µM (top dose mostly 28.7 µM), for the others: at the top dose activity change, negative = inhibition, usual class: inhibitors; AID 504832, 2011; P. falciparum luciferase growth in erythrocytes, 48 h; note: potency is the fitted concentration of half-maximal effect; % is set by controls: 0 for no effect and ±100 for the full control effect
#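 Luciferase-expressing P. falciparum in infected erythrocytes (2% hematocrit, 0.1% parasitemia final) in RPMI 1640/0.5% Albumax were exposed to compound for 48 hours at 37 C, 5% CO2; growth read as luminescence.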
# Pf growth 96h: Primary qHTS for delayed death inhibitors of the malarial parasite plastid, 96 hour incubation | P. falciparum luciferase reporter growth, 96 h | Potency, µM (highest dose often 28.7 µM), inactives show at the top dose activity change, negative = inhibition, usual class: inhibitors | 320,000 tested, 6.9% active; note: potency is the fitted concentration of half-maximal effect; % is set by controls: 0 for no effect and ±100 for the full control effect
#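 Luminescence readout: decreased luciferase signal marks inhibited growth of reporter-expressing P. falciparum in infected red cells (2% hematocrit, 0.05% parasitemia final), exposed to compound two generations (96 h, 37 C, 5% CO2).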
# HCMV inh: qHTS Assay for inhibitors of the human cytomegalovirus (HCMV); HFF cells, HCMV-luciferase reporter, 72 h; active compounds read low; activity change, negative = inhibition, % at 57.5 µM; 410,000 tested, 4.5% active; AID 1259415, 2018; in the data active = activity change below about -60%; inconclusive = no clear call, values can overlap the other calls; inactive = above about -39%; note: % is set by controls: 0 for no effect and ±100 for the full control effect
#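 Screen run at 2 compound doses on HFFs infected with reporter HCMV, MOI 1 PFU/cell. Luciferase activity from cell lysates at 72 h post infection gave inhibition relative to buffer-only and Salinomycin wells.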
# Cycloheximide cs: Cycloheximide Counterscreen for Small Molecule Inhibitors of Shiga Toxin; cell reporter, cycloheximide protein synthesis inhibition counterscreen; max response, %; 300,000 tested, 12% active; in the data active = max response mostly above about 13%, no sharp cut-off; inactive = mostly below about 14%; note: read at 38.3 µM for the half of the compounds with a filed dose; 0% is about no effect
# Numbers without * were called inactive; ? = inconclusive; · = no result given; [ ] = another dose, or the depositor's remark. Rows were chosen to be rich in hits. Some 20% of all compounds tested hit in one or more screens of this group. Unless noted, calls come from the whole dose curve; as a rule, active = well fitted inhibition curve with a large enough effect; inconclusive = small, poorly fitted or top-dose-only effect, or another doubt; inactive = no such curve, though single readings can be large or run the other way.
SMILES,Shiga toxin inh,Pf growth 48h,Pf growth 96h,HCMV inh,Cycloheximide cs
CCOC(=O)/C(=N\Nc1ccccc1[N+](=O)[O-])c1csc(N)n1,36,3%,34%,-65*,21*
Cc1ccc(NC(=O)COC(=O)C2=COCCO2)cc1,48,33%,?,-19,20*
O=C(NCCNC(=O)c1ccccc1F)c1ccccn1,3,44%,22%,8,-3
CC(=O)NC(=S)NNC(=O)CCc1ccccc1,-4,32%[1.15 µM],?,-15,6
CCOC(=O)C1(CCc2ccccc2)CCN(Cc2ccc(C(=O)OC)cc2)CC1,-22,?,-8%,-10,-4
CCOC(=O)[C@H]1[C@H]2COc3ccc(Br)cc3[C@@H]2N2C(=O)c3cc(OC)c(OC)cc3NC(=O)[C@@]12C,·,9.3µM*,?,-19,·
O=C(Nc1nc2cc3c(cc2s1)OCO3)c1ccc(N2C(=O)CCC2=O)cc1,19,2%,8%,0,0
Cc1ccsc1CNC12CC3CC(CC(C3)C1)C2,-5,-16%,0.83µM*,56,-2
COc1ccc(NC(=O)NC2CCCCCCC2)c(OC)c1,45*,-3%,?,·,30*
O=C1N(Cc2cccc(Cl)c2)C[C@@H]2C[C@@H](c3cccn3-c3nccs3)N3CCC[C@@]123,-5,?,?,-20,-3
O=C1/C(=C/c2cccnc2)SC(=S)N1CCc1ccccc1,-14,?,-9%,-71*,-1
CCOc1ccc(CNC(=O)c2ccc3c(c2)nc2n3CCOC2)cc1OC,·,·,·,9,·
Cc1c(C(=O)NCc2ccoc2)oc2ccc3c(c12)C(=O)CC(C)(C)O3,119*,69%,20%,4,61*
Clc1ccccc1NN=Cc1ccccn1,·,·,·,68,·
COc1ccc2cc(C(=O)NCc3ccc4c(c3)CCN4C(=O)c3ccc(F)cc3)[nH]c2c1,·,·,·,-26,·
Cc1cccc(N2CCN(C(=O)c3ccc4c(c3)N(Cc3cccc(Cl)c3)C(=O)c3ccccc3S4=O)CC2C)c1 (centres undefined),·,·,·,-67*,·
CCn1nc(C(=O)Nc2ccc(Cl)c(S(=O)(=O)N3CCOCC3)c2)c2ccccc2c1=O,·,10µM*,?,-10,·
Cc1ccc(S(=O)(=O)Nc2cccc(-n3cnnn3)c2)cc1,-6,12%,20%,?,-2
Cc1ccc(C)c(-n2nnnc2Sc2nc([N+](=O)[O-])nn2C)c1,-5,?,42%,-70*,-4
COc1cc(NC(=O)NCCn2nnc3cc(S(=O)(=O)N(C)C)ccc32)cc(OC)c1OC,·,·,·,7,·
CCOC(=O)CN1C(=O)S/C(=C/c2ccc(C)o2)C1=O,46*,18%,10%,-5,24*
CN(C)c1ccc(Nc2cc(Cl)ncn2)cc1,·,-32%,?,43,42*
CCCN(CCC)C(=O)Cn1c(=O)n(-c2ccc(C)c(C)c2)c(=O)c2c3c(sc21)CCCCC3,·,·,·,5,·
Nc1nc(-c2ccc(F)cc2)cs1,38,42%,?,-15,16
O=C(N/C(=C\c1ccc2c(c1)OCO2)C(=O)N1CCOCC1)c1ccccc1Br,-2,-4%,2%,18,-3
SMILES,Shiga toxin inh,Pf growth 48h,Pf growth 96h,HCMV inh,Cycloheximide cs
CC(C)Cc1nnc(NC(=O)CCC(=O)Nc2ccccc2F)s1,-16,0%,12%,42,-3
CC(=O)Oc1ccc(C(=O)[C@H]2[C@H]3C(=O)N(c4ccc5ccccc5c4)C(=O)[C@H]3[C@@H]3C=CC=NN32)cc1,41,26%,219%,58,37*
COC(=O)c1ccc(-n2c(C)cc(C(=O)CSc3ccc(NC(C)=O)cc3)c2C)cc1,-7,?,?,4,-3
CSC1=N/C(=C/c2cccnc2)C(=O)N1Cc1ccc(Cl)cc1,-12,6.6µM*,?,-16,44*
CCOC(=O)c1cnc(SCC#N)nc1N,13,-3%,10%,-38,7
O=C(NC1CCCCC1)C(c1ccncc1)N(Cc1ccc2c(c1)OCO2)C(=O)C(F)(F)F (centres undefined),-3,9.3µM*,2.1µM*,8,-2
COc1ccccc1Nc1c2c(nc3ccc(N)cc13)CCCC2,-4,?,?,-31,-2
